Dicer processing: human Dicer pre-microRNA cleavage inhibition. z-score at 25 µM. cat-ELCCA pre-miR-21 Dicer processing, chemiluminescence; stronger effect = higher value. 47,000 compounds, 6% hits; in the data active = z-score above about 3, passing the limit was not always enough;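 note: higher signal means more uncleaved substrate so more Dicer inhibition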
Target sequence (Q9UPY3 whole entry, looked up): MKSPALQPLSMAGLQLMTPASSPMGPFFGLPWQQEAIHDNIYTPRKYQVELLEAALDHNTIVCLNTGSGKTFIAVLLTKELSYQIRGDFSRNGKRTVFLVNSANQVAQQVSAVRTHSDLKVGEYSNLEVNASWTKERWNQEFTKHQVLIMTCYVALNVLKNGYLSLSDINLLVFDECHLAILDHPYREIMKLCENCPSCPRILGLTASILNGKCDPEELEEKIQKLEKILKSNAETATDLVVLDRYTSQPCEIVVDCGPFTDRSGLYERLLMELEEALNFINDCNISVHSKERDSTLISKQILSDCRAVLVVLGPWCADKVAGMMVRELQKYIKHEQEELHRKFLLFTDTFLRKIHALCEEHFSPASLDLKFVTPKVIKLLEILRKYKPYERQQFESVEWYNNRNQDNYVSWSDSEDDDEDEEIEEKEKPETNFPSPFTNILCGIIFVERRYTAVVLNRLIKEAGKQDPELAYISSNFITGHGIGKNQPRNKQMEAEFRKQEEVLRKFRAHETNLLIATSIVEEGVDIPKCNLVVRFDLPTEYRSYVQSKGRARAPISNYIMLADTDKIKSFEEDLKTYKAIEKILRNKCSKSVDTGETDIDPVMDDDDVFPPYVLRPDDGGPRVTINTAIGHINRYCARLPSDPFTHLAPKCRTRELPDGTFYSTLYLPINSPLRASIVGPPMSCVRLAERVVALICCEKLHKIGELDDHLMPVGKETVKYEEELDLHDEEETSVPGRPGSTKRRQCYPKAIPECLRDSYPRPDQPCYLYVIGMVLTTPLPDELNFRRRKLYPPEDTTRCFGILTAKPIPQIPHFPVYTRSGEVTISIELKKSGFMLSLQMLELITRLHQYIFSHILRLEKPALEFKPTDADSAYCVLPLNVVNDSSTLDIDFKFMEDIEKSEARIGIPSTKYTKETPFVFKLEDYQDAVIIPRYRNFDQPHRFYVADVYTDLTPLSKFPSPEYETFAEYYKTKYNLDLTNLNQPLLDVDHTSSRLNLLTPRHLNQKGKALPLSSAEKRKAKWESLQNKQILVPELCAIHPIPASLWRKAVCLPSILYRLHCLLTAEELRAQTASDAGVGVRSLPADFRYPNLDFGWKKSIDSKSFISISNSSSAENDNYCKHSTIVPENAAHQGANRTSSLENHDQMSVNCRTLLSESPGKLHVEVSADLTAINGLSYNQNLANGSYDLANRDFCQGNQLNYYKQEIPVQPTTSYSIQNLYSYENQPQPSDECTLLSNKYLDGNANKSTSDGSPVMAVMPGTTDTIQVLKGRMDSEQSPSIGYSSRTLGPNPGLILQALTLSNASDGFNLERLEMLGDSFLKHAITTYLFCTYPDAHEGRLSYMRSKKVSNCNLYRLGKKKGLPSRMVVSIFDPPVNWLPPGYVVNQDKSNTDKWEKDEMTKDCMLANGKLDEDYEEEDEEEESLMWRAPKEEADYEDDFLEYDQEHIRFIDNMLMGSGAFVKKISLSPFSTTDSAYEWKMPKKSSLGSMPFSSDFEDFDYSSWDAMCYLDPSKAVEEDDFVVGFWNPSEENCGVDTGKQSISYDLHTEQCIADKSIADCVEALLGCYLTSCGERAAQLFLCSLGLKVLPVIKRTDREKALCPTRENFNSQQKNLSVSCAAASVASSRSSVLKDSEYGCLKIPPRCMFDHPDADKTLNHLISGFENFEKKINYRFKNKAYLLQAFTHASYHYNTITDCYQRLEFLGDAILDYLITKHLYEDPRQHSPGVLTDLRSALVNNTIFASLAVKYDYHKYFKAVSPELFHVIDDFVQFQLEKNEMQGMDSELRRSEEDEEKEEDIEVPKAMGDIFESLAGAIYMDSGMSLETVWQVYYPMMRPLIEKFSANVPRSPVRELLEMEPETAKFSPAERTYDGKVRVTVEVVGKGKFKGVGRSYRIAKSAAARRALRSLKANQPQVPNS
A number is an active result. Shown is part of a subset that was picked to be rich in hits.

Screening O=c1nc(Nc2ccccc2)nc(Nc2ccccc2)[nH]1 returned Dicer processing inactive.
Screening C=CCn1c(SCC(=O)OCC)nc2c(c1=O)C1(CCCC1)Cc1ccccc1-2 returned Dicer processing inactive.
Screening CCC(C)C(C(=O)O)N1C(=O)NC2NC(=O)NC21 (stereo unspecified) returned Dicer processing inactive.
CSc1scc2c1-c1nc(SCc3ccc(Cl)cc3)ncc1CC2 was read as Dicer processing inactive.
`O=C(Nc1ccccc1)N1c2ccccc2CCc2ccccc21` gave Dicer processing inactive.
CCOC(=O)C1CCN(c2cc(C(F)(F)F)nc3ccc(Br)cc23)CC1 was read as Dicer processing inactive.
For CS(=O)(=O)c1ccc(C(=O)O)s1 the results were Dicer processing inactive.
CCOC(=O)c1cc(C#N)c(Oc2ccc(C)cc2)nc1C(F)(F)F was read as Dicer processing inactive.
For CCCC(=O)n1c(=O)oc2cc(Br)ccc21 the results were Dicer processing 4.
Screening CC1=C(C(=O)OC2CCCC2)C(c2ccc3c(c2)OCO3)C2=C(CC(c3ccccc3)CC2=O)N1 (stereo unspecified) returned Dicer processing inactive.
For FC(F)(F)C1=CC(c2ccccc2)=NCCN1 the results were Dicer processing 3.08.
For COc1cccc(-c2cnc(NCc3cc(Br)ccc3F)n2C)c1 the results were Dicer processing inactive.
`Cc1ccc(-c2cc(NC3=CC(=O)CC(C)(C)C3)n[nH]2)cc1` gave Dicer processing 3.71.
Screening COC(=O)C1=C(C)NC2=C(C(=O)CC(c3cccs3)C2)C1c1ccc2c(c1)OCO2 (stereo unspecified) returned Dicer processing inactive.
`N[C@@H](Cc1ccc([N+](=O)[O-])cc1)C(=O)O` gave Dicer processing inactive.
For Cc1cc(C)nc(NCc2ccco2)n1 the results were Dicer processing inactive.
For CCn1c(NCCCO)nc2c1c(=O)[nH]c(=O)n2C the results were Dicer processing inactive.
`Cn1nccc1NC(=O)Nc1cc(Cl)cc(Cl)c1` gave Dicer processing inactive.
`C=CCn1c(-c2sc3nnc(-c4ccccc4)c(-c4ccccc4)c3c2N)n[nH]c1=S` gave Dicer processing inactive.
For O=C(Nc1cc(F)ccc1F)Nc1cc(C(F)(F)F)ccc1N1CCOCC1 the results were Dicer processing inactive.
CCC(Sc1nc2ccccc2o1)C(N)=O (stereo unspecified) was read as Dicer processing inactive.
Screening Cc1ccc(OCCn2c(SCCO)nc3ccccc32)cc1 returned Dicer processing inactive.
CCOC(=O)c1cc(C#N)c(Sc2nnc(SCC3CC3)s2)nc1C(F)(F)F was read as Dicer processing inactive.
Screening CCCOc1ccc(Br)cc1C1C(C(=O)OCc2ccccc2)=C(C)Nc2nnnn21 (stereo unspecified) returned Dicer processing inactive.
Screening CCOC(=O)C(=CNc1ccc2c(c1)CCN2C(C)=O)C(=O)OCC returned Dicer processing inactive.
Screening O=C1ON=C(c2ccccc2)/C1=C1\SC(C(=O)c2cccs2)=NN1c1ccc(Cl)cc1 returned Dicer processing inactive.
For CCOC(=O)C1=C(C)N2CCN=C2S1 the results were Dicer processing inactive.
CCOC(=O)c1sc(N2C(=O)c3oc4ccccc4c(=O)c3C2c2cccc(O)c2)nc1C (stereo unspecified) was read as Dicer processing inactive.
Screening CCOC(=O)C1(C(F)(F)F)N=C(N2CCOCC2)Oc2c1c(C)nn2-c1ccccc1 (stereo unspecified) returned Dicer processing inactive.
For CSc1sc(C(=O)Nc2cccc(C(F)(F)F)c2)cc1C#N the results were Dicer processing inactive.
Cn1c2c(c(=O)n(C)c1=O)CN(Cc1ccc(CN3CNc4c(c(=O)n(C)c(=O)n4C)C3)cc1)CN2 was read as Dicer processing 3.8.
Screening Cc1csc2nc(CN3CCOCC3)[nH]c(=O)c12 returned Dicer processing inactive.
`Cc1nn(-c2ccccc2)c2c1C1(C)CC(C)(O2)c2c(C)nn(-c3ccccc3)c2O1` gave Dicer processing inactive.
`Cc1ccc(C(=O)C(C)Sc2ccc(Cl)cc2)cc1Cl` (stereo unspecified) gave Dicer processing inactive.
For COc1cccc(C(O)c2nccn2C)c1OC (stereo unspecified) the results were Dicer processing inactive.
CC1(C)CC(=O)C2=C(C1)Nc1[nH]c(=O)[nH]c(=O)c1C2c1cccnc1 (stereo unspecified) was read as Dicer processing inactive.
Screening CC(C)(C)c1ccc(Cn2c(CCCO)nc3ccccc32)cc1 returned Dicer processing inactive.
CC(C)NC(=O)CSc1nccc(-c2cccs2)n1 was read as Dicer processing inactive.
Screening O=C(NC(Cc1c[nH]c2ccccc12)C(=O)NC1CCCCC1)Oc1ccccc1 (stereo unspecified) returned Dicer processing inactive.
COc1ccc(-c2nn(-c3ccccc3)cc2C2CC(c3cccs3)=NN2S(C)(=O)=O)cc1 (stereo unspecified) was read as Dicer processing inactive.
For Cc1cc(C)nc(-n2ncc3c2CC(c2ccco2)CC3=O)n1 (stereo unspecified) the results were Dicer processing inactive.
Cc1ccccc1NS(=O)(=O)c1cccc2c(N(C)C)cccc12 was read as Dicer processing inactive.
CC1CCN(C(=O)C(C(=O)c2ccc(Br)cc2)n2ccccc2=O)CC1 (stereo unspecified) was read as Dicer processing inactive.
`O=S(=O)(c1ccc(F)cc1)N1CCN(Cc2ccc3c(c2)OCO3)CC1` gave Dicer processing 3.2.
`CCSCCOC(=O)C1=C(C)NC2=C(C(=O)CCC2)C1c1cccc(F)c1` (stereo unspecified) gave Dicer processing 3.1.
`Cc1oc2ccc(NS(=O)(=O)c3ccc(F)cc3)cc2c1C(=O)O` gave Dicer processing inactive.
`O=C(Nc1ccccc1C(=O)O)OCC1c2ccccc2-c2ccccc21` gave Dicer processing 5.2.
Cc1ccc2oc(=O)n(CCC#N)c2c1 was read as Dicer processing inactive.
Screening CSC(=S)N(C)NC(=O)Nc1c(-c2c(Cl)cccc2Cl)noc1C returned Dicer processing inactive.
For N/C(=N\NC(=O)c1cccs1)c1ccc(C(F)(F)F)cn1 the results were Dicer processing inactive.
Screening CCCCn1cnc2c(sc3nc4c(cc32)COC(C)(C)C4)c1=O returned Dicer processing inactive.
`O=C1c2cccc3cccc(c23)C(=O)N1CCCCO` gave Dicer processing inactive.
For C#Cc1cccc(NCN2C(=O)c3ccccc3C2=O)c1 the results were Dicer processing 3.1.
`CC(=O)N(Cc1ccccc1)c1nc2c([nH]1)c(=O)n(C)c(=O)n2C` gave Dicer processing inactive.
Screening COC(=O)c1ccc(C2NC(=O)CS2)cc1 (stereo unspecified) returned Dicer processing inactive.
O=C(Nc1ccc2ccccc2n1)c1ccccc1Cl was read as Dicer processing 3.2.
COc1ccc(/C=C2\CN(C)C/C(=C\c3ccc(OC)cc3)C2=O)cc1 was read as Dicer processing inactive.
For O=C(O)CCC1=NN2C=Nc3sc4c(c3C2NC1=O)CCCC4 (stereo unspecified) the results were Dicer processing 3.3.
`COc1ccc(/C=C2\N=C(c3ccccc3)OC2=O)c(OC)c1` gave Dicer processing inactive.
O=C(Nc1nnc(Sc2ccnc3cc(Cl)ccc23)s1)c1cccs1 was read as Dicer processing inactive.
C=CCN1C(=O)C(O)(CC(=O)c2cc(OC)ccc2OC)c2cc(Br)ccc21 (stereo unspecified) was read as Dicer processing 3.5.
FC(F)(F)c1cccnc1NCCNc1ncnc2scc(-c3ccccc3)c12 was read as Dicer processing inactive.
Screening Cc1ccc(S(=O)(=O)Oc2c(Cc3ccccc3)c(=O)n(C)c3ccccc23)cc1 returned Dicer processing 3.77.
`Cc1ccc(C2Nn3c(nnc3-c3ccccc3)SC2C(=O)N2CCCCC2C)cc1` (stereo unspecified) gave Dicer processing 3.
For Cn1c(=O)c2c(ncn2CC(COC(=O)c2ccco2)OC(=O)c2ccco2)n(C)c1=O (stereo unspecified) the results were Dicer processing inactive.

Screens from PubChem BioAssay.
